Test results from ChEMBL document CHEMBL4513216, “Probing the Open Global Health Chemical Diversity Library for Multistage-Active Starting Points for Next-Generation Antimalarials” (ACS Infect Dis, 2020).
Screen size: about 65,000 compounds; about 2,100 (3.2%) showed an effect of 50% or more. The median lay at about -52%. What follows is part of a selection rich in strong results, with near analogues and random picks from the rest.

test system: Plasmodium falciparum; assay: Screen against P. falciparum Asexual Blood Stage (ABS), at 5uM; assay type: functional, Dd2; conditions: tested at 5 uM

Row | SMILES | INHIBITION [%]
1 | CCn1cncc1CNC(=O)c1ccc(C2CCCN2C(=O)COC)s1 (configuration not stated) | -32.8
2 | CC(=O)c1c(C)nn(CC(=O)Nc2ccc(F)cc2)c1C | -44.1
3 | CCN1CCc2cc(-c3cncn3CCNC3CCS(=O)(=O)C3)ccc21 (configuration not stated) | 3.68
4 | COCCNC(=O)CN(C)C(C)c1nc(C)no1 (configuration not stated) | -63.5
5 | CCc1noc(CN2CCN(CCO)CC2)n1 | -176
6 | Cc1ccc(N2CCCC(NCc3ccc(C)s3)C2)nn1 (configuration not stated) | -34.1
7 | COc1ccccc1N1CCC(CNCc2c(C)nn(C)c2OC)C1 (configuration not stated) | 53.5
8 | CCc1cc(C(=O)N2Cc3ccccc3OC3(CCOCC3)C2)on1 | -33.7
9 | CN(Cc1cccnc1)[C@@H]1CN(c2ccccn2)[C@@H]2CCCO[C@H]12 | -39.4
10 | CN(C)CCOCC1CN(CCN(C)C)Cc2ccnn2C1 (configuration not stated) | -8.37
11 | O=C1CC[C@H]2CN(Cc3ccc(Cl)s3)CC[C@H]2N1CCc1c[nH]cn1 | 66.6
12 | Cc1nc(C)n(CC2CCCCN2Cc2nc(-c3ccoc3)no2)n1 (configuration not stated) | -49.9
13 | c1ccc2oc(CCCN3CCCC3c3noc(C4CC4)n3)nc2c1 (configuration not stated) | -21.2
14 | CC(C)CO[C@H]1CN(S(=O)(=O)c2cn(C)cn2)[C@@H]2CCCO[C@H]12 | -26.7
15 | CC1CCCCN1CCNC(=O)c1ccn(-c2ccccc2)n1 (configuration not stated) | 22
16 | Cc1cccnc1C(Cc1ccsc1)NC(=O)Cn1cccnc1=O (configuration not stated) | 4.78

Row | SMILES | INHIBITION [%]
17 | Cc1noc(C)c1-c1ccnc(C2CCNCC2)c1 | -51.7
18 | CN(C(=O)COc1ccc(F)cc1)[C@@H]1CC[C@@H](n2ccnc2)[C@@H]1O | -72.8
19 | CCc1cnc(N2CCc3cc(C(=O)NC)c(N(C)C)nc3CC2)nc1 | -12.1
20 | COC(=O)c1ccc(N2CCN(C(=O)c3cccnc3)C(C)C2)cc1 (configuration not stated) | -5.1
21 | CCc1c(C)nc2cc(C3CCN(Cc4ccccc4F)C3)nn2c1O (configuration not stated) | 51.6
22 | Cc1c(C)n(Cc2ccncc2)c2nc3c(c(N)c12)CCCCCC3 | 28.3
23 | Cc1csc(N2CCN(C(=O)C3(C#N)CCCC3)CC2)n1 | -111
24 | c1ncc(Nc2nccc(C3CCCCN3CC3CCCCC3)n2)cn1 (configuration not stated) | 52
25 | Cc1ccc(CN2CCOC3(COCCN(CCN(C)C)C3)C2)o1 (configuration not stated) | -69.1
26 | Fc1cccc(C(NCc2ncc[nH]2)c2ccccc2)c1 (configuration not stated) | 69.1
27 | CN(C)CC(=O)N1C[C@@H]2CC[C@H](Oc3ccccc3)[C@@H]2C1 | 61.8
28 | CCCn1ccc(C(=O)Nc2ccc3c(c2)C(C)(C)C(=O)N3C)n1 | -3.4
29 | CCOCC1c2c(cnn2C)CCN1C(=O)c1ccncn1 (configuration not stated) | -224
30 | CCN1CCN(C)C(=O)C12CCN(Cc1ccsc1)CC2 | -35.5
31 | COC(=O)c1ccc(NC(C)c2ccc3c(c2)NC(=O)CO3)nn1 (configuration not stated) | -143
32 | O=C(O)c1nnn(-c2cccc(C(F)(F)F)c2)c1-c1ccncc1 | -16.4
